The panel holds about 83,000 compounds, 20% with a hit somewhere; the sample as a whole holds those more often.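 How to read the values: 0–100, growth inhibition (40 = 60% inhibited); 0, no net growth; -100 to 0, cell death (-40 = 40% of starting cells died; -100 = all dead).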 Values without a mark were called inactive. The source made the active and inactive calls. Rule for the calls: active = growth percent below 10; inactive = the rest.
system: T-47D breast; assay: NCI-60 one-dose screen, 48 h (100 = growth as untreated, 0 = no growth, -100 = all killed); details: 10 µM unless noted

Compound | growth
CN1C(=O)/C(=C\c2nc([P+](c3ccccc3)(c3ccccc3)c3ccccc3)c(N3CCOCC3)o2)SC1=S | 79.4%
COc1ccc2c(c1)c(-c1nc(-c3c[nH]c4ccncc34)cs1)cn2C | -49.6% (active)
COc1ccc(C(=O)c2cc3c(N)c(C(=O)Nc4ccc(C)cc4)sc3nc2C)cc1 | 46.6%
COc1cc2nc3cc([N+](=O)[O-])ccc3c(NCCNCC(C)O)c2cc1OC (stereo not drawn) | -7.36% (active)
Cc1sc2nc(NCCc3c[nH]c4ccc(Cl)cc34)[nH]c(=O)c2c1C | 44.9%
CC/C(=C(/c1ccc(Cl)cc1)c1ccc(OCCN(C)C)cc1)c1ccc(Cl)cc1 | 58.4%
CNC(=O)c1[nH]cc(-c2ccc(OC)cc2)c1-c1cc(OC)c2c(c1OC)OCO2 | 92.3%
C=CCc1c(O)c(C(=O)/C=C/c2ccccc2)c(OC)c2ccoc12 | 41.3%
COc1ccc(-c2cc(-c3ccc(Cl)cc3)c(C#N)c(=O)n2Cc2ccc(C(=O)Nc3ccccc3N)cc2)cc1 | 72.7%
COc1ccc(/C=C/C(=O)c2cccc(OCCCCOc3cccc(C(=O)/C=C/c4ccc(OC)c(OC)c4)c3)c2)cc1OC | 43.3%
CCOC(=O)c1ccc(NC(=O)c2nc(-c3cc(OC)c(OC)c(OC)c3)n(-c3ccc(Cl)cc3)n2)cc1 | 77.6%
Cc1ccc(CNc2ccc3nc(CCC4CCCCC4)[nH]c3c2)cc1 | 3.58% (active)
CC(=O)c1c(C)nc(SCC(=O)Nc2cccc(O)c2)n1-c1ccc(Cl)cc1 | 95.9%

Reference: PubChem BioAssay (NCI)
